Rows were chosen to be rich in hits. Some 2.9% of all compounds tested hit in one or more screens of this group.
KLK7 zymogen act: proKLK7 zymogen activators, primary screen, biochemical, fluorescence intensity | Kallikrein-7 (Homo sapiens), P49862 | 370,000 tested, 0.9% active | activation, % at 7 µM | purified proKLK7, EDANS-DABCYL substrate fluorescence; 100% is mature enzyme control, 0% vehicle | AID 652039, 2013;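 active = activation above the mean of all tested compounds plus 3 SD, computed per campaign excluding outliers beyond control limits, cut at about 13% in these data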
ADAM10 inh: human ADAM10 inhibitors, primary screen, biochemical, QFRET, HTS; 370,000 tested, 0.62% active; inhibition, % at 7 µM; Disintegrin and metalloproteinase domain-containing protein 10 (Homo sapiens), O14672; recombinant ADAM10, EDANS/DABCYL FRET peptide cleavage, 3 h;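 active = inhibition above a per-campaign cutoff equal to the mean of compounds falling between control-based bounds plus 3 SD, cut at about 20% in these data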;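 also: 0% = DMSO wells while the 100% control is not disclosed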
ADAM17 inh: ADAM17 inhibitors, primary screen, biochemical, QFRET. Disintegrin and metalloproteinase domain-containing protein 17 (Homo sapiens), P78536. recombinant ADAM17, EDANS/DABCYL FRET peptide cleavage. inhibition, % at 6.95 µM. 370,000 tested, 0.83% active. AID 720648, 2013;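 active = inhibition above the mean of compounds lying between control limits plus 3 SD, set per campaign, cut at about 8.5% in these data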;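 also: 0% = DMSO-only wells as the low control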
PLCb3 inh: human PLC-beta3 inhibitors, primary screen, biochemical, fluorescence; Purified PLC-beta3, fluorogenic substrate; inhibition, % at 12.2 µM; 1-phosphatidylinositol 4,5-bisphosphate phosphodiesterase beta-3 (Homo sapiens), Q01970; AID 720704, 2013; 370,000 tested, 0.18% active; in the data active = inhibition above about 11%;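 also: 0% = median of compound wells on plate and 100% = full blocker control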
PLC-gamma1 inh: PLC-gamma1 enzyme inhibitors, primary screen, biochemical, fluorescence, purified enzyme; 1-phosphatidylinositol 4,5-bisphosphate phosphodiesterase gamma-1 (Homo sapiens), P19174; fluorogenic substrate; inhibition, % at 12.2 µM; 370,000 tested, 0.84% active; AID 720700, 2013; in the data active = inhibition above about 9.5%
ADAM10 confirm: human ADAM10 inhibitors, confirmation, biochemical, QFRET, triplicate; 2,100 tested, 1% active; ADAM10 QFRET peptide cleavage, EDANS fluorescence; inhibition, % at 6.95 µM; shares compounds with ADAM10 inh; AID 743208, 2013;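 active = inhibition above about 20% chosen separately for each screening run, limit read from the data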;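 also: 0% = DMSO wells and 100% = marimastat wells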
ADAM17 ctr: ADAM17 inhibitors, counter-screen for ADAM10 exosite inhibitor project, biochemical, QFRET, high throughput; shares compounds with ADAM10 inh; ADAM17 QFRET peptide cleavage, EDANS fluorescence; inhibition, % at 6.95 µM; 2,100 tested, 0.5% active; AID 743214, 2013;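 active = mean triplicate inhibition above the solvent-only control wells' mean plus 3 SD, cut at about 12% in these data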;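 also: 0% = DMSO wells and 100% = marimastat wells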
ADAM10 ctr: ADAM10 inhibitors, counter-screen for ADAM17 exosite inhibitor project, biochemical, FRET, human ADAM10; 2,900 tested, 47% active; inhibition, % at 6.95 µM; AID 743256, 2014; shares compounds with ADAM17 inh; recombinant ADAM10, EDANS/DABCYL FRET peptide cleavage, 3 h;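 active = mean inhibition over the triplicate runs exceeds the activity threshold set in the earlier primary screen, cut at about 20% in these data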;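 also: 0% = DMSO wells and 100% = marimastat wells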
ADAM17 confirm: ADAM17 inhibitors, hit retest, confirmation, biochemical, QFRET peptide cleavage. shares compounds with ADAM17 inh. 2,900 tested, 65% active. recombinant ADAM17, EDANS/DABCYL QFRET peptide cleavage. inhibition, % at 6.95 µM;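 active = mean inhibition across replicates above the hit cutoff set in the primary screen, cut at about 8.5% in these data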;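 also: 0% = DMSO wells and 100% = marimastat wells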
An asterisk follows results filed as active; nt = no result given.

SMILES	KLK7 zymogen act	ADAM10 inh	ADAM17 inh	PLCb3 inh	PLC-gamma1 inh	ADAM10 confirm	ADAM17 ctr	ADAM10 ctr	ADAM17 confirm
Nc1nc(-c2ccccc2)c(N=Nc2ccccc2Cl)s1	0.9	25.6*	15.9*	3.4	-0.7	14.4	4.6	39.7*	25.1*
CC(C)NC(=O)Nc1ccc2c(c1)C(=O)N([C@H](C)CO)C[C@H](C)[C@@H](CN(C)S(=O)(=O)c1ccccc1)O2	-0.3	10.9	1.2	2.9	0.7	nt	nt	nt	nt
Cc1ccccc1-c1nn[nH]n1	-0.3	6.5	-3.4	0.9	-0.2	nt	nt	nt	nt
COc1ccc(NC(=O)CN2C(=O)C(C)SC(C)C2=O)c(OC)c1 (stereo not drawn)	0.6	-5.2	-1.3	2.9	-0.9	nt	nt	nt	nt
C[C@H](NC(=O)c1nc[nH]c1C(=O)NCc1ccc(CNC(=O)OC(C)(C)C)cc1)c1ccccc1	0.4	54.4*	25.4*	3.1	7.6	3.2	0.9	29.2*	16.4*
O=C(NCCN1CCC(Cc2ccccc2)CC1)C1CCCN(S(=O)(=O)c2ccc([N+](=O)[O-])cc2)C1 (stereo not drawn)	0.6	-9.0	-2.4	2.3	4.3	nt	nt	nt	nt
COc1ccc(N=Nc2nc(-c3ccccc3)c(-c3ccccc3)[nH]2)cc1	0.2	23.7*	9.2*	2.8	0.4	8.6	3.0	32.3*	15.4*
NC(=O)C[n+]1cccc2ccccc21	0.4	-58.0	-19.3	-68.0	-66.8	nt	nt	nt	nt
C[C@@H]1CCCCO[C@@H](CN(C)C(=O)Nc2ccc3c(c2)OCO3)[C@@H](C)CN([C@H](C)CO)C(=O)c2cc(NC(=O)Nc3ccc(C(F)(F)F)cc3)ccc2O1	0.3	21.3*	9.8*	-1.2	0.1	11.1	2.5	41.9*	21.6*
Cc1sc2ncnc(N3CCC(C(=O)N(C)CC(=O)Nc4ccc(Cl)c(C(F)(F)F)c4)CC3)c2c1C	0.1	22.7*	11.6*	3.1	3.1	8.4	2.3	47.8*	25.0*
Oc1ccccc1N=Nc1nc(-c2ccccc2)c(-c2ccccc2)[nH]1	0.3	25.6*	9.9*	2.4	7.3	5.0	1.7	28.5*	12.4*
N#CCCN(C(=O)COC(=O)c1ccc(Cl)nc1)c1ccc2c(c1)OCCO2	0.1	-11.0	-6.4	0.4	-1.7	nt	nt	nt	nt
COc1ccc(/C=N/NC(=O)Cc2csc(Nc3cccc(C(F)(F)F)c3)n2)cc1C	-0.2	28.0*	12.6*	1.2	4.2	5.5	2.4	33.2*	20.2*
O=C(CCn1nnc(-c2cccs2)n1)NCc1ccco1	0.1	-1.2	0.0	1.5	1.2	nt	nt	nt	nt
Cc1cccc(N2CCN(C(=O)c3cc(S(=O)(=O)N(C)C)ccc3Cl)CC2)c1C	nt	4.9	0.1	0.6	1.8	nt	nt	nt	nt
Cc1ccc(C)c(S(=O)(=O)Nc2ccc(C(=O)NCCCN(C)C)cc2)c1	-0.2	-12.1	-5.0	-6.2	2.0	nt	nt	nt	nt
CCOc1ccc(OCC)c(NC(=O)C2CCCN(S(=O)(=O)c3cccs3)C2)c1 (stereo not drawn)	0.3	28.4*	11.8*	5.4	7.2	0.0	-0.8	1.0	0.1
Nc1ncc(-c2ccccc2)n1CC1CCCO1 (stereo not drawn)	-0.1	-4.1	-1.6	2.2	-4.7	nt	nt	nt	nt
COc1cc(/C=N\NC(=O)c2ccc(Cl)cc2)ccc1Oc1ccc([N+](=O)[O-])cn1	-0.5	23.7*	10.9*	-0.4	4.7	3.8	0.6	14.6	7.8
O=[N+]([O-])c1cccnc1N1CCC(c2cc(-c3ccc(Cl)cc3)n[nH]2)CC1	0.3	30.0*	13.1*	3.4	3.0	13.4	3.2	40.5*	18.7*
CCN(CC)C(=O)CC[C@H]1CC[C@]2(CCCN(S(=O)(=O)c3ccccc3)C2)O1	-0.2	-9.1	-1.7	1.9	-2.9	nt	nt	nt	nt
COc1ccc(Cl)cc1Nc1nc(NCCO)nc(N2CCCC2)n1	-0.3	-1.2	-2.8	2.8	1.2	nt	nt	nt	nt
COC(=O)C1=CN(c2ccc(C)cc2)C(N)=C(C#N)C1c1ccccc1F (stereo not drawn)	0.6	-30.7	-8.7	-44.6	-29.4	nt	nt	nt	nt
N#Cc1ccc(CSc2ccccn2)c(Cl)c1	-0.3	-10.1	-1.5	-10.3	-0.7	nt	nt	nt	nt
CC(C)(C)c1ccc(C(=O)Nc2cc(Cl)ccc2C(=O)O)cc1	nt	12.2	0.7	-7.4	-4.4	nt	nt	nt	nt
COC(=O)C1CN(Cc2cn(Cc3ccc(OC)cc3)nn2)CCS(=O)(=O)N1Cc1ccc(OC)cc1 (stereo not drawn)	-0.1	-5.7	-0.9	-4.2	1.5	nt	nt	nt	nt
CCCCCCNC(=O)CC(c1ccccc1)c1cc(Br)ccc1O (stereo not drawn)	0.0	34.7*	23.5*	4.5	0.8	7.4	2.7	41.0*	22.4*
CCOC(=O)[C@@]12CN(C(=O)OC(C)(C)C)CC=C1N(Cc1ccc(OC)cc1)C(=O)[C@H]2CC(=O)NCCCOC	0.4	-3.4	-1.2	0.1	0.7	nt	nt	nt	nt
COc1ccc(NC(=S)NC(NC(=O)c2ccc(Cl)cc2Cl)C(Cl)(Cl)Cl)c([N+](=O)[O-])c1 (stereo not drawn)	-0.3	21.9*	8.8*	3.2	2.6	10.1	2.0	31.1*	17.3*
CCn1c(COc2ccc(Cl)cc2)nnc1SCc1ccc(C#N)cc1	-0.3	6.8	3.2	1.7	7.0	nt	nt	nt	nt

Screening results (PubChem)
